From PubChem BioAssay (NCATS)
Records with an inconclusive call do not appear. Active and inactive are the calls of the source. Unless noted, calls follow the shape of the dose curve; as a rule, active = well fitted curve in the direction sought with a large enough effect; inconclusive = small, poorly fitted or top-dose-only effect, or another doubt; inactive = no such curve, though single readings can be large; an effect the other way counts as inactive or inconclusive.

Key:
[1] = target: Lysosomal acid glucosylceramidase (Homo sapiens) (UniProt P04062); test: Glucocerebrosidase-p2 (AID 348; in the data active = potency below about 10 µM; also: potency is read from the fitted curve at half-maximal effect); conditions: purified GBA, blue fluorogenic substrate, 40 min
Method in brief: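 Compounds titrated from 0.6 nM upwards against 0.2 nM enzyme in pH 5.9 citric acid/KH2PO4, taurocholate, tween-20; blue fluorogenic substrate 80 uM, 40 min room temperature, stopped and read Ex 365/Em 440 for AC50.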

[2] = target: Cytochrome P450 1A2 (Homo sapiens) (UniProt P05177); test: p450-cyp1a2 (AID 410; calls by dose curve; also: potency is read from the fitted curve at half-maximal effect;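 as to activity change, negative = inhibition: -100% = full effect of reference inhibitor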); conditions: recombinant CYP1A2, luciferin-ME demethylation, luminescence; series mostly up to 57 µM
Method in brief: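 20nM CYP1A2 with 100uM Luciferin-ME (at Km) in 100mM KPO4; compound preincubated 10 min, NADPH regeneration added, 60 min at room temperature. Luciferin quantified by luminescence after detection reagent; normalized to 57 uM furafylline.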

[3] = target: Glucocorticoid receptor (Homo sapiens) (UniProt P04150); test: GR-GFP Redistribution (AID 450;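 active = compounds whose dose series gives a full or clear partial fitted curve of increased nuclear translocation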; also: potency is read from the fitted curve at half-maximal effect); conditions: U2OS GR-GFP nuclear translocation, laser cytometry, 2 h
[4] = target: Glucocorticoid receptor (Homo sapiens) (UniProt P04150); test: GR-EFC Redistribution (AID 451; calls by dose curve; also: potency is read from the fitted curve at half-maximal effect); conditions: CHO-K1 GR-EFC translocation, beta-gal luminescence, 2 h
Method in brief: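 CHO-K1 cells expressing nuclear EA and GR-ED fragments of b-gal; compounds titrated up to 46 uM final, 2 h at 37 C. GR nuclear translocation read as complemented b-gal luminescence after 1 h RT detection.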

[5] = target: Mitogen-activated protein kinase 10 (Mus musculus) (UniProt Q61831); test: JNK3 AlphaScreen Assay (AID 530; active = well fitted curve in either direction with a large enough effect, not every such curve was filed as active;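 also: kinase came from lysate of stimulated human HepG2 cells; signal reports phosphorylation of biotinylated GST-cJun 1-79 at Ser73 with 10 µM ATP; % is scaled to controls: 0 for no effect and ±100 for the full control effect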); conditions: JNK3 lysate, c-Jun phosphorylation; series mostly up to 57.1 µM
Method in brief: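 Pre-activated (IL-1β/TNFα) JNK3 in HepG2 lysates phosphorylates biotin-GST-cJun(1-79), 10 uM ATP; anti-phospho-cJun(Ser73) AlphaScreen read at room temperature, pH 7.6 Tris buffer. Compounds pre-incubated 15 min as titrations.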

[6] = target: 3',5'-cyclic-AMP phosphodiesterase 4B (Homo sapiens) (UniProt Q07343); test: qHTS Assay for Inhibitors of PDE-IV (AID 607; active = well fitted activation curve with a large enough effect in the main read-out, with a control signal flat, not every such curve was filed as active; also: % of control where 0% means no effect); conditions: HEK293 ACTOne CNG channel cells, membrane potential fluorescence; series mostly up to 22.9 µM
Method in brief: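 Cell-based read-out of cAMP via a modified cyclic nucleotide-gated channel and membrane potential dye (535/590 nm) in HEK293 cells expressing PDE4 endogenously. Compounds tested up to 22.9 uM final; 100 uM RO 20-1724 reference.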

[7] = target: Cytochrome P450 3A4 (Homo sapiens) (UniProt P08684); test: qHTS Assay for Activators of Cytochrome P450 3A4 (AID 885); conditions: recombinant CYP3A4, Luciferin-PPXE luminescence, 60 min; series mostly up to 57.1 µM; also: nearly all actives have a fitted effect of over 65% in size
Method in brief: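 Signal was normalized against complete inhibition by 57 uM ketoconazole. The reaction used 20nM CYP3A4 with 25uM Luciferin-PPXE, 10-min compound preincubation and a 60-min NADPH-supported step at RT.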

[8] = qHTS Assay for Identification of Small Molecule Agonists for Hypoxia Response Element Signaling Pathway (AID 914; active = well fitted activation curve with a large enough effect in the signal ratio, with a control signal flat, not every such curve was filed as active; the % refers to the signal ratio; also: potency is read from the fitted curve at half-maximal effect); conditions: ME-180 HRE-bla reporter, beta-lactamase ratio, CoCl2, 17 h; activation: stronger effect = higher value
Method in brief: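 In Opti-MEM containing 0.5% dialyzed FBS and 10 mM HEPES, ME-180 HRE-bla cells received a compound titration and EC50 CoCl2. They were incubated 17 hours, then CCF4-loaded 2.5 hours at room temperature before ratio reading.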

[9] = qHTS Assay for Lipid Storage Modulators (AID 1519; calls by dose curve); conditions: Drosophila S3 cells, BODIPY lipid droplet/cell ratio, laser cytometry, cells loaded with oleic acid; for activity change, negative = inhibition: at 57.5 µM (top of the series)
Method in brief: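 Cells seeded at 5,000 per well were treated with compounds over a concentration series and loaded with oleic acid (400 uM, as added). Lipid droplet fluorescence (488 nm excitation, 500-530 nm channel) was read by laser-scanning cytometry and normalized to 20 uM Triacsin C.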

[10] = target: Dual specificity protein kinase CLK4 (Homo sapiens) (UniProt Q9HAZ1); test: qHTS Assay for Inhibitors of CDC-like Kinase 4 (Kinase-Glo Assay) (AID 1770); conditions: recombinant Clk4, Kinase-Glo ATP depletion luminescence; series mostly up to 66.7 µM; also: nearly all actives have a fitted effect of over 65% in size; also: potency is read from the fitted curve at half-maximal effect
Method in brief: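 25 nM Clk4 with 100 uM RS repeat peptide and 1 uM ATP (final) in Tris pH7.5, 10 mM MgCl2, 4.5 h at room temperature. Remaining ATP measured by Kinase-Glo luciferase luminescence.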

[11] = target: Dual specificity protein kinase CLK4 (Homo sapiens) (UniProt Q9HAZ1); test: qHTS Assay for Inhibitors of CDC-like Kinase 4 (ADP-Glo Assay) (AID 1771); conditions: recombinant CLK4, ADP-Glo luminescence; series mostly up to 80 µM; also: nearly all actives have a fitted effect of over 70% in size; also: potency is read from the fitted curve at half-maximal effect
Method in brief: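 25 nM Clk4 with 100 uM RS repeat peptide and 1 uM ATP (final) in buffer with 2 mM MgCl2, 0.5 mM EGTA, 2.5 mM DTT, 0.01% Triton X-100; 1 h at room temperature; ADP-Glo luminescence for ADP formed.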

[12] = target: Ubiquitin carboxyl-terminal hydrolase 1 (Homo sapiens) (UniProt O94782); test: Inhibitors of USP1/UAF1: Pilot qHTS (AID 504865); conditions: purified USP1/UAF1, Ub-rhodamine cleavage fluorescence; series mostly up to 54.9 µM;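 also: rhodamine fluorescence freed from ubiquitin-rhodamine substrate followed over time; top concentration of the series differs between compounds; % is scaled to controls: 0 for no effect and ±100 for the full control effect; nearly all actives have a fitted effect of over 35% in size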
Method in brief: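 USP1/UAF1 complex at 1 nM preincubated 15 min at room temperature with compound, then Ub-Rho substrate added at 150 nM final. Fluorescence (480/540 nm) read kinetically in 50 mM HEPES pH 7.8, 0.5 mM EDTA, 1 mM TCEP, 0.1 mg/ml BSA, 0.01% Tween-20.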

[13] = Primary qHTS for small molecule stabilizers of the endoplasmic reticulum resident proteome: Secreted ER Calcium Modulated Protein (SERCaMP) assay (AID 1508630); conditions: SH-SY5Y GLuc-SERCaMP (Gaussia luciferase released on ER calcium loss) secretion, thapsigargin, luminescence; series mostly up to 38.4 µM; also: % is scaled to controls: 0 for no effect and ±100 for the full control effect
Method in brief: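 GLuc-SERCaMP-expressing SH-SY5Y cells, pretreated 16 h with compound, are challenged with thapsigargin to empty ER calcium stores; after 4 h, coelenterazine is added directly to the medium and luminescence is imaged.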

[14] = AP1 Signaling Pathway (AID 357; active = well fitted curve in either direction with a large enough effect, not every such curve was filed as active;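 also: ME-180 reporter cells stimulated with EGF at its EC50 level; % is scaled to controls: 0 for no effect and ±100 for the full control effect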); conditions: ME-180 AP-1-bla reporter, EGF-induced, beta-lactamase ratio, 5 h; at 7.69 µM (top of the series) unless noted
Method in brief: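 Read-out was the 460nm/530nm emission ratio (excitation 405nm) after CCF4 loading for 2.5 hours at room temperature. Cells carried an AP-1-driven beta-lactamase reporter, were stimulated with EC50 EGF plus compound for 5 hours, and AC50 values came from titrations.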

[15] = NFAT Signaling Pathway (AID 444; active = well fitted curve in either direction with a large enough effect, not every such curve was filed as active;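 also: carbachol stimulus at about its EC50 of 1 µM final; % is scaled to controls: 0 for no effect and ±100 for the full control effect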); conditions: Jurkat NFAT-bla M1, carbachol, beta-lactamase ratio, 5 h; at 7.69 µM (top of the series) unless noted
Method in brief: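 Jurkat cells with NFAT-driven β-lactamase reporter and co-expressed M1 receptor, stimulated with carbachol (final 1 uM, ~EC50), compound titration, 5 h at 37 °C. CCF4 loaded 1 h at RT; 460/530 nm ratio gave %activity and AC50.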

[16] = Stat Signaling Pathway (AID 446; active = well fitted curve in either direction with a large enough effect, not every such curve was filed as active); conditions: ME-180 SIE beta-lactamase reporter, IL-6 stimulated, 5 h; at 7.69 µM (top of the series) unless noted
Method in brief: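 Reporter line: ME-180 cervical carcinoma, SIE-beta-lactamase. Treatment: compound with 40 pM IL-6, 5 hrs, 37 C, in low-serum OPTI-MEM with 10 mM HEPES pH 7.3. Detection: 460/530 nm fluorescence.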

[17] = target: Cytochrome P450 3A4 (Homo sapiens) (UniProt P08684); test: qHTS Assay for Inhibitors and Substrates of Cytochrome P450 3A4 (AID 884); conditions: recombinant CYP3A4, Luciferin-PPXE luminescence; series mostly up to 57.1 µM; also: % is scaled to controls: 0 for no effect and ±100 for the full control effect; nearly all actives have a fitted effect of over 50% in size
Method in brief: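 20 nM human CYP3A4 with 25 uM Luciferin-PPXE (at KM) in 200 mM KPO4, preincubated 10 min with compound; NADPH regeneration started a 60 min RT reaction. Luciferin detected by luminescence, normalized to 57 uM ketoconazole as full inhibition.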

[18] = measured here: cell count channel max response
[19] = measured here: lipid channel max response

Glucocorticoid receptor (Homo sapiens), sequence (P04150 whole entry, looked up, the tested form may be a part): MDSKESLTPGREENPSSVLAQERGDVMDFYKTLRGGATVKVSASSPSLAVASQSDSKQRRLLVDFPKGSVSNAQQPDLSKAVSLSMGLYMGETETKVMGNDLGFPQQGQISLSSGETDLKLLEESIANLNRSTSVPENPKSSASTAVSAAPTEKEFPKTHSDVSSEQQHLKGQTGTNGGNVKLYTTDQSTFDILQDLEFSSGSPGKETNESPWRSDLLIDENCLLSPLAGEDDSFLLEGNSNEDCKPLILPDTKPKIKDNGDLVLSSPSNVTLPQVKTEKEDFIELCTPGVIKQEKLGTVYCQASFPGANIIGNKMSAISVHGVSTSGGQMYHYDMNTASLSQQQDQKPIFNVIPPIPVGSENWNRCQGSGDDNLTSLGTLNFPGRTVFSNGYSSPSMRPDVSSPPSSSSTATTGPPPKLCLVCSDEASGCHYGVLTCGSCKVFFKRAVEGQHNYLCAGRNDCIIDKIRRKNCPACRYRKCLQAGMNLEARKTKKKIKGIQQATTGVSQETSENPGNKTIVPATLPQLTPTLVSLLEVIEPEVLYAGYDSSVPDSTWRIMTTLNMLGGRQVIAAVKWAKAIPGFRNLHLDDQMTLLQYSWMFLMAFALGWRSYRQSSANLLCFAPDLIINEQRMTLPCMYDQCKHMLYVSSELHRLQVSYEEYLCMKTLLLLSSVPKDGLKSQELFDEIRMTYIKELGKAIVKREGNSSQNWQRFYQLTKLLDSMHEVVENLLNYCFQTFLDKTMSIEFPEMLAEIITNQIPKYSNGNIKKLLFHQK
Lysosomal acid glucosylceramidase (Homo sapiens), sequence (P04062 whole entry, looked up): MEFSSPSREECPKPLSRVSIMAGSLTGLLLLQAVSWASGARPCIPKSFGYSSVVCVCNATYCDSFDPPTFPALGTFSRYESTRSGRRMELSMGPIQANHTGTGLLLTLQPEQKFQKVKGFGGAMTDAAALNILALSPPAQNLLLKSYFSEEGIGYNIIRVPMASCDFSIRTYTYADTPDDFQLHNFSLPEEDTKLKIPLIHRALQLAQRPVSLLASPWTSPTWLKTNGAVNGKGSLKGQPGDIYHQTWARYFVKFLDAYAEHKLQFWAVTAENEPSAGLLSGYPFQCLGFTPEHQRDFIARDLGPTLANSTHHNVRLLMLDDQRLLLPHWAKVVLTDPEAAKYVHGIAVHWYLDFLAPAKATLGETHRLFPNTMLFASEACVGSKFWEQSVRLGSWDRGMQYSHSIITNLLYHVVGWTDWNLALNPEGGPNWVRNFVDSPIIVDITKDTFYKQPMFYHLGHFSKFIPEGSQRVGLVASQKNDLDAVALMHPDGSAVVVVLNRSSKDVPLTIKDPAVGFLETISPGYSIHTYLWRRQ
Dual specificity protein kinase CLK4 (Homo sapiens), sequence (Q9HAZ1 whole entry, looked up): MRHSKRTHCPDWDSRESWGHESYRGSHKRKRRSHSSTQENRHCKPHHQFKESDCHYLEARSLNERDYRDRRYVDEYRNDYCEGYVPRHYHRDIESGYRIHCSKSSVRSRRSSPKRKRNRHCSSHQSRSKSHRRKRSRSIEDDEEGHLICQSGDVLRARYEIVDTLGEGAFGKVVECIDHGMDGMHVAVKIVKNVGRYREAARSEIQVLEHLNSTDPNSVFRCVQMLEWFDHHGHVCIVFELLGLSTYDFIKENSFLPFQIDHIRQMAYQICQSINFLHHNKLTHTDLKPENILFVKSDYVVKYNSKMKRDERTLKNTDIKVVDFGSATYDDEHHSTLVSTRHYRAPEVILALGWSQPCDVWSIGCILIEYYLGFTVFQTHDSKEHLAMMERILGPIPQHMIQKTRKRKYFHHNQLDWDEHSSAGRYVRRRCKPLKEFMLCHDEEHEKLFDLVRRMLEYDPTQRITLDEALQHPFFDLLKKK
Ubiquitin carboxyl-terminal hydrolase 1 (Homo sapiens), sequence (O94782 whole entry, looked up): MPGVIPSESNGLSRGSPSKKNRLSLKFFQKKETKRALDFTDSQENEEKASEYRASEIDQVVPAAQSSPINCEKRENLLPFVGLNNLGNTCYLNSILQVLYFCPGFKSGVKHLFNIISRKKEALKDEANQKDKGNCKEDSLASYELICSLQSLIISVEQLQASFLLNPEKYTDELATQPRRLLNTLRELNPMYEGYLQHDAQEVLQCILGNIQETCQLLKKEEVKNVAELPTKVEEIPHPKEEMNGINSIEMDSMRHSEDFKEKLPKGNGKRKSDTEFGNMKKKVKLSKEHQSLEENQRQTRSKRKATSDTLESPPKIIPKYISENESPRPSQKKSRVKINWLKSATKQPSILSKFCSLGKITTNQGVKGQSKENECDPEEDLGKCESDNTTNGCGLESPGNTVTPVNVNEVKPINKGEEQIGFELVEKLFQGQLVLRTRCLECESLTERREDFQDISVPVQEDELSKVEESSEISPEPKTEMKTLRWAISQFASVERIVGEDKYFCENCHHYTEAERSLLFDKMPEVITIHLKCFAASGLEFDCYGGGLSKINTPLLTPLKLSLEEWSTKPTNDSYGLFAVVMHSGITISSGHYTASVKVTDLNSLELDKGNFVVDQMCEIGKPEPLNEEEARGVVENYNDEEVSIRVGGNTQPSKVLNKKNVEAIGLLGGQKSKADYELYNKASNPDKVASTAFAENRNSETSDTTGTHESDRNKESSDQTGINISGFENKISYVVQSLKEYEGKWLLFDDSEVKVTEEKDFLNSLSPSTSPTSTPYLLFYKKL
3',5'-cyclic-AMP phosphodiesterase 4B (Homo sapiens), sequence (Q07343 whole entry, looked up): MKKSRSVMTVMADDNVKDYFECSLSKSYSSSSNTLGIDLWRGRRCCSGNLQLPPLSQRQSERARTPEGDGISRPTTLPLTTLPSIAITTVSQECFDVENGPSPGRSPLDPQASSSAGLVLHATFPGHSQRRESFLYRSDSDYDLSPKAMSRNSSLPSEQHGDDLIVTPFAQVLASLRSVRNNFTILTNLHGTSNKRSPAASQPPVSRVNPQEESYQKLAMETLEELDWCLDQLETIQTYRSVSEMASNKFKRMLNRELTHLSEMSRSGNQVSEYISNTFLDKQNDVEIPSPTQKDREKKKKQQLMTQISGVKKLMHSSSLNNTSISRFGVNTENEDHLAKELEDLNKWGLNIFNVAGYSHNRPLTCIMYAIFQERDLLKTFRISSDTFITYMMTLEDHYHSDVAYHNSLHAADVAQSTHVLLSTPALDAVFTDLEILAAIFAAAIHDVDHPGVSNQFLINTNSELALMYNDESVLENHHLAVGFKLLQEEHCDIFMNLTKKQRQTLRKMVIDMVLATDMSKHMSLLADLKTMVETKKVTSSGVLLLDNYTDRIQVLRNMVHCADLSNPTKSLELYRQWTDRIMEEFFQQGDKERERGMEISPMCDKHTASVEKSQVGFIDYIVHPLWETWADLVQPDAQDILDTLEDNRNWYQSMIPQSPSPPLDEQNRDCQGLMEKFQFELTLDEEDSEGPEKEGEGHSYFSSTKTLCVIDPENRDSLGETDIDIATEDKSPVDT
Cytochrome P450 1A2 (Homo sapiens), sequence (P05177 whole entry, looked up): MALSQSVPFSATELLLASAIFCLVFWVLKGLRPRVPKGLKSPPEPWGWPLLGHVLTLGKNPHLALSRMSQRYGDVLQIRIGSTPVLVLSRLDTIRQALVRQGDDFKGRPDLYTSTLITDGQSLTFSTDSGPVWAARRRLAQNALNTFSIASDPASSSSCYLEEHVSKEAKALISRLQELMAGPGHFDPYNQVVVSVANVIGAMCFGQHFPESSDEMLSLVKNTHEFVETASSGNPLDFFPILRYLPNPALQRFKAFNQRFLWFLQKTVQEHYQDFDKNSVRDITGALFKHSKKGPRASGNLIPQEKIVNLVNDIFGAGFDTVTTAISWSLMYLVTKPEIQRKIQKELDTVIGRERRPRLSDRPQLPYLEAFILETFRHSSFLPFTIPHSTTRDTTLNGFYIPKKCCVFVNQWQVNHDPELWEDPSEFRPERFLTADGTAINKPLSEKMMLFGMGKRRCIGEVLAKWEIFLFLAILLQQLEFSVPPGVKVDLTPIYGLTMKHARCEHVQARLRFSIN
Cytochrome P450 3A4 (Homo sapiens), sequence (P08684 whole entry, looked up): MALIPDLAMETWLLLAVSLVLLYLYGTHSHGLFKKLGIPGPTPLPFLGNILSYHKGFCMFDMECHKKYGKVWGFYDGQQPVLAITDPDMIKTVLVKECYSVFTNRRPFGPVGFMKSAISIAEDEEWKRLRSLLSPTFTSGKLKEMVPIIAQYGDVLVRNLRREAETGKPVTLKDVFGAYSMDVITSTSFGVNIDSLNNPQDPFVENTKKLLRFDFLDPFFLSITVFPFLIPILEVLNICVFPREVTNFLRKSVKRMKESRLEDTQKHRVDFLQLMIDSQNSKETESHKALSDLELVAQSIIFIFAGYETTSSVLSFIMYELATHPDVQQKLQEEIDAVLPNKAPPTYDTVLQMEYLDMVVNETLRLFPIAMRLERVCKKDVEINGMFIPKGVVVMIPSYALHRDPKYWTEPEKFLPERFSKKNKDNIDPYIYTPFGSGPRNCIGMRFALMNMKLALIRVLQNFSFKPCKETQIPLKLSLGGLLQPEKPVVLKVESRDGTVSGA

COc1cccc(Cn2c(=O)c(-c3cccc(C#N)c3)nc3cnc(N4CCN(C)CC4)nc32)c1
24.1%: max response [9, 19]
inactive: Potency [1] > 11.4 µM | Potency [2] | Potency [3] > 9.22 µM | Potency [4] > 46 µM | outcome [5] | Potency [6] | Potency [7] | activity change, negative = inhibition [9] 2.54% | Potency [10] | Potency [11] | Potency [12] | Potency [13]
21.5%: max response [9, 18]
active: Potency [8] 3.16 µM

Cn1cc(-c2nc3cnc(N4CCNCC4)nc3n(CCC#N)c2=O)c2ccccc21
-5%: max response [9, 19]
-3.78%: max response [9, 18]
active: Potency [8] 3.16 µM
inactive: Potency [1] > 11.4 µM | activity change, negative = inhibition [14] 14.5% | activity change, negative = inhibition [15] 1.75% | Potency [3] > 9.22 µM | outcome [5] | Potency [6] | activity change, negative = inhibition [9] 1.65% | Potency [10] | Potency [11] | Potency [12] | Potency [13]

CCNc1ncc2ncc(=O)n(CCOC)c2n1
18.7%: max response [9, 18]
22.5%: max response [9, 19]
inactive: Potency [1] > 11.4 µM | activity change, negative = inhibition [14] -22.6% | activity change, negative = inhibition [15] 4.31% | activity, negative = inhibition [16] -26.5% | Potency [3] > 46 µM | Potency [4] > 46 µM | outcome [5] | Potency [6] | activity change, negative = inhibition [9] 6.16% | Potency [12] | Potency [13]
active: Potency [10] 15.8 µM | Potency [11] 11.2 µM

COc1ccccc1-c1cncnc1-n1ccnc1
19.4%: max response [9, 18]
active: Potency [2] 12.6 µM
28.5%: max response [9, 19]
inactive: Potency [1] > 11.4 µM | activity change, negative = inhibition [14] -7.86% | activity change, negative = inhibition [15] 1.61% | activity, negative = inhibition [16] 10.2% | Potency [3] > 46 µM | Potency [4] > 46 µM | outcome [5] | Potency [6] | Potency [17] | activity change, negative = inhibition [9] 7.28% | Potency [12] | Potency [13]
